# Only some compounds are listed: those with a hit (about 12% of all), similar ones and a draw of the others.
# HP1b binding inh – HP1-beta chromodomain-methylated histone interaction inhibition; P83916; AlphaScreen HP1-beta / biotin-H3K9me3 peptide binding; Potency, µM (titrated, usually from 114 µM), without a hit: at the top dose activity change, negative = inhibition, hits mostly inhibitors; hit rate 0.56% among 390,000; AID 540317; note: nearly all actives have a fitted effect of over 70% in size
#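 Compound inhibition of the preformed complex between 50 nM HP1-beta and 50 nM biotinylated H3K9me3 peptide was read by AlphaScreen. Buffer was PBS pH 7.4 with 0.01% Tween-20. Incubations ran 30 min at room temperature, with 10 ug/mL donor/acceptor beads.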
# JMJD2A Tudor – blocks the human JMJD2A Tudor domain. O75164. AlphaScreen JMJD2A-Tudor / H3K4me3 peptide binding. Potency, µM (top dose mostly 114 µM), inactives show at the highest dose activity change, negative = inhibition, actives largely listed as inhibitors. hit rate 4.4% among 390,000. AID 504339; note: % is set by controls: 0 for no effect and ±100 for the full control effect; nearly all actives have a fitted effect of over 50% in size
# BAZ2B inh – BAZ2B (human) inhibition; hit rate 4.4% among 360,000; Potency, µM (series often up to 114 µM), for the others: at the highest dose activity change, negative = inhibition, hits mostly inhibitors; AlphaScreen BAZ2B-H3K14Ac peptide displacement; Q9UIF8; AID 504333; note: % is set by controls: 0 for no effect and ±100 for the full control effect; nearly all actives have a fitted effect of over 60% in size
#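 BAZ2B 50 nM plus b-H3(5-23)K14Ac 50 nM, PBS pH 7.4/0.01% Tween-20, 30 min RT; compound added (max 110 uM), 30 min RT; streptavidin donor/Ni-chelate acceptor beads 10 ug/mL final, 20 min dark; AlphaScreen read.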
# L3MBTL1 block – blocks human L3MBTL1. Q9Y468. AlphaScreen L3MBTL1–H3K9me1 peptide binding. Potency, µM (doses to about 57.1 µM), for the others: at the highest dose activity, negative = inhibition, usual class: inhibitors. hit rate 0.66% among 230,000. AID 485360; note: % is set by controls: 0 for no effect and ±100 for the full control effect; nearly all actives have a fitted effect of over 60% in size
#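 Displacement of a biotinylated histone H3(1-15) peptide monomethylated at Lys9 (75 nM) from L3MBTL1 (50 nM) was measured by AlphaScreen after a 30 min room-temperature compound incubation; cefsulodin titration served as intraplate control.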
# G9a block – inhibitors of human histone lysine methyltransferase G9a | Q96KQ7 | AID 504332 | G9a H3K9 monomethylation, AlphaScreen, 2 h | hit rate 8.8% among 350,000 | Potency, µM (highest dose often 102 µM), inactives show top-dose activity, negative = inhibition, hits mostly inhibitors; note: % is set by controls: 0 for no effect and ±100 for the full control effect; nearly all actives have a fitted effect of over 75% in size
#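 Chemiluminescent proximity detection of H3K9 monomethylation, read after 10 min bead incubation in the dark. Reaction: 20 nM G9a, 500 nM biotin-H3K9 peptide, 20 uM SAM cofactor, 2 h, room temperature, following 15 min enzyme-compound preincubation.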
# Sfp inh – blocks B. subtilis Sfp PPTase activity. hit rate 3.5% among 310,000. Q9F4F7. Potency, µM, for the others: largest response in the series, negative = inhibition, most hits filed as inhibitors. Biochemical Sfp PPTase activity, qHTS;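 note: the enzyme is Sfp with the accession as filed and its product quenches rhodamine fluorescence; 0% = enzyme reaction without inhibitor and -100% = no enzyme wells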
#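 Sfp 15 nM + cpd, 15 min RT; start w/ rhodamine-CoA 5 uM, BHQ-2-YbbR 12.5 uM (final); 50 mM Hepes pH 7.6, 10 mM MgCl2, 0.01% NP-40, 0.01% BSA; read 525/598 nm at 0 and 30 min.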
# Numbers without * were called inactive; ? = inconclusive; . = no result shown; [ ] = another dose, or the depositor's remark. Calls come from the whole dose curve; as a rule, active = well fitted curve in the direction sought with a large enough effect; inconclusive = small, poorly fitted or top-dose-only effect, or another doubt; inactive = no such curve, though single readings can be large; an effect the other way counts as inactive or inconclusive. Potency is the fitted concentration of half-maximal effect.
SMILES,HP1b binding inh,JMJD2A Tudor,BAZ2B inh,L3MBTL1 block,G9a block,Sfp inh
Cc1ccc(N2C(=O)CCSC23C(=O)N(Cc2ccccc2)c2ccccc23)cc1F (stereo not drawn),-9.7%,?,-22.2%[57.1 µM],.,?,.
N=C1S/C(=C\c2ccc(-c3ccccc3C(=O)O)o2)C(=O)N1c1ccc2c(c1)OCO2,28.2µM*,22.4µM*,20µM*,.,3.55µM*,?
COc1ccccc1-c1ccc2ncnc(NC3CC3)c2c1,.,.,.,.,-1.7%[0.501 µM],18.5%
CCn1c(/C=C/c2ccc(O)c(O)c2)nc2ccccc2c1=O,?,56.2µM*,70.8µM*,20µM*,.,79.4µM*
CC(C)(C)c1ccc(C2C3=C(CCCC3=O)NC3=C2C(=O)c2ccccc23)cc1 (stereo not drawn),-26.7%,25.1µM*,?,-28.7%,39.8µM*,3.5%
COc1ccc(/C=C(\C#N)C(=O)NC(C)c2ccccc2)cc1O (stereo not drawn),-16.2%,-24.4%,-2.6%,.,6.5%,-16.5%
COc1ccc2cnnc(SCC(=O)Nc3ccccc3)c2c1OC,30.5%,-10.8%,6.9%,6.6%,3.4%[59 µM],-0.7%
COc1ccc(NC(=O)Cn2c(=O)n(Cc3nc(C)no3)c(=O)c3cc4c(cc32)OCO4)cc1OC,31.0%,-3.8%,-14.3%,.,-27.9%[59 µM],.
C=CCOc1ccc(/C=C/C(=O)N2CCCN(S(=O)(=O)c3c(C)noc3C)CC2)cc1,19.1%,-6.2%,-4.5%,-1.2%,44.7µM*,.
FC(F)(F)c1ccccc1-c1cc(NCCN2CCOCC2)ncn1,.,.,.,.,39.1%[0.501 µM],17.6%
Cc1ccc(-c2nnc(SCc3ccc(C#N)cc3)n2Cc2ccco2)cc1,6.6%,79.4µM*,-35.0%,-4.4%,.,-6.0%
Oc1ccc(N=Cc2cc(Br)c(N3CCOCC3)o2)cc1,-17.4%,?,-37.6%,-3.6%,14.1µM*,39.8µM*
CCN(CC)C(=O)C1CCCN(Cc2ccc(OC)c(C)c2)C1 (stereo not drawn),?,0.891µM*,?,4.0%,-49.3%[12.7 µM],-8.9%
COc1cc(C2/C(=C(\O)c3cc(C)ccc3C)C(=O)C(=O)N2CCN(C)C)ccc1O (stereo not drawn),13.5%,-11.6%,-7.6%,-10.5%,50.1µM*,-8.6%
Cc1ccc(-n2c(SCC(=O)N3Cc4ccccc4CC3C(=O)O)nnc2-c2cccnc2)c(C)c1 (stereo not drawn),56.1%,-2.8%,12.9%,-10.6%,44.7µM*,11.1%
CCOC(=O)C1CCCN(C(=O)c2ccc3c(c2)OCO3)C1 (stereo not drawn),39.1%,0.8%[57.1 µM],-3.1%,5.9%,14.4%[59 µM],-4.0%
O=C(CSc1nncn1-c1ccccc1)Nc1ccc(N2CCOCC2)cc1,-12.3%,10µM*,-5.7%,?,.,6.1%
C[C@]12CC[C@H]3c4ccc(O)cc4CC[C@@H]3[C@H]1CC[C@@H]2OC(=O)CCC1CCCC1,.,.,.,.,6.4%[59 µM],30.7%
CCCCC(=O)Nc1ccc2c(c1)nc1n2CCOC1,-11.5%,79.4µM*,7.2%,8.2%,10.5%,9.9%
O=[N+]([O-])c1cccc(-c2ccc(/C=N/Nc3nc(N4CCCCC4)nc(N4CCCCC4)n3)o2)c1,-1.2%,?,?,?,-22.8%,5.9%
Cc1ccc2nc(C)/c(=N\O)c(C)nc2c1,5.4%,-9.4%,-6.7%,2.8%,13.8%[0.501 µM],-2.5%
O=S(=O)(c1ccc(-c2n[nH]c(=S)o2)cc1)N1CCCCC1,?,-16.6%,?,.,11.2µM*,-44.4%
N#Cc1ccccc1CSc1ncccc1C(=O)O,-5.5%,-10.0%,-11.2%,.,-6.9%,13.5%
Cc1[nH]c2ccc(F)cc2c(=O)c1SC(F)(F)C(F)C(F)(F)F (stereo not drawn),27.9%,-9.4%,9.6%,.,31.6µM*,-12.7%
Cc1cc2ccccn2c1C(=O)c1ccc(N/N=C/c2ccc(C(=O)O)cc2)c([N+](=O)[O-])c1,-10.2%,?,?,.,?,5.2%
O=C(CN1C(=O)C2CC=CCC2C1=O)N1CCN(S(=O)(=O)c2ccccc2)CC1 (stereo not drawn),32.8%,2.6%,.,2.2%,.,.
COC(=O)c1ccc(C2/C(=C(/O)c3ccc(OC)cc3)C(=O)C(=O)N2CC2CCCO2)cc1 (stereo not drawn),1.5%,-10.1%,5.3%,7.3%,-31.3%[12.7 µM],16.5%

# Source: PubChem BioAssay (National Center for Advancing Translational Sciences (NCATS))
